Measured values reported in PubChem BioAssay (Tox21).
Where “and” joins values, the source holds several entries; their conditions need not be identical. Equal values may be shown once. Records with an inconclusive call do not appear. More than one record can exist for a structure, and the calls need not agree. Calls of active or inactive are those of the source. Unless noted, the call rests on the fitted dose curve; in most records, active means well fitted curve in the direction sought with a large enough effect in the repeat runs; inconclusive means weak or mixed curves; inactive means no such curve, though single readings can be large; an effect the other way counts as inactive or inconclusive.

How the values were obtained:
[1] = qHTS assay to identify small molecule antagonists of the retinoid acid receptor (RAR) signaling pathway - cell viability counter screen (AID 1159551); further: nearly all actives have a fitted effect of over 35% in size; further: potency means the concentration at half of the fitted maximal effect
Method in brief: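 Luminescent ATP quantitation (CellTiter-Glo) gave cell viability in C3RL4 cells exposed to test chemicals for 6 h at 37 C alongside 1 uM final retinol.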

[2] = qHTS assay to identify small molecule agonists of the retinoic acid receptor (RAR) signaling pathway (AID 1159553)
Method in brief: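 Luminescence from a RARE-driven luciferase reporter in C3RL4 cells served as the read-out, measured after 30 min with detection reagent at room temperature. Compounds in DMSO were applied for 6 hr at 37 C following overnight seeding.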

[3] = qHTS assay to identify small molecule antagonists of the estrogen related receptor (ERR) signaling pathway from Tox21 library - cell viability counter screen (AID 1224834); further: nearly all actives have a fitted effect of over 30% in size; further: potency means the concentration at half of the fitted maximal effect
Method in brief: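 Fluorescence from CellTiter-Fluor gives the viability read-out, taken 30 min after reagent addition. Before that, ERR cells seeded 6 h earlier were incubated with compounds for 17.5 h at 37 C.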

[4] = target: Luciferin 4-monooxygenase (Photinus pyralis) (UniProt P08659); experiment: qHTS assay to identify small molecule inhibitors of firefly luciferase (AID 1224835); further: series mostly up to about 120 µM; nearly all actives have a fitted effect of over 25% in size
Method in brief: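 Quantitative HTS format; KM concentrations of both substrates. Purified P. pyralis FLuc activity quantified from luminescence images.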

[5] = qHTS assay to identify small molecule agonists of the constitutive androstane receptor (CAR) signaling pathway - cell viability counter screen (AID 1224836); further: series mostly up to about 92 µM; nearly all actives have a fitted effect of over 45% in size
Method in brief: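 HepG2-CYP2B6-hCAR, 2500 cells/well, 4 h pre-incubation; cpd 15 conc + PK11195 0.75 uM final; 23 h, 37 C/5% CO2; CellTiter-Fluor, fluorescence.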

[6] = qHTS assay to identify small molecule antagonists of the constitutive androstane receptor (CAR) signaling pathway - cell viability counter screen (AID 1224837); further: nearly all actives have a fitted effect of over 45% in size; further: potency means the concentration at half of the fitted maximal effect; on activity change, negative = cytotoxicity: series mostly up to about 92 µM
Method in brief: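 HepG2-CYP2B6-hCAR cells, 2500/well, 4 hr pre-incubation; compound titration, 15 conc.; CITCO 50 nM final; 23 hr, 37 C/5% CO2; CellTiter-Fluor, fluorescence intensity.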

[7] = qHTS assay to identify small molecule antagonists of the estrogen related receptor signaling pathway with the pleiotropic PPARgamma coactivator (PGC) from Tox21 10K library - cell viability counter screen (AID 1224840; active means well fitted cell-killing curve with a large enough effect in the repeat runs, not every such curve was filed as active; further: nearly all actives have a fitted effect of over 40% in size; further: potency means the concentration at half of the fitted maximal effect)
Method in brief: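 PGC/ERR cells, 2,000/well; 6 h pre-incubation 37 C/5% CO2; cpd in DMSO via pin tool; 17.5 h 37 C; CellTiter-Fluor, 30 min; fluorescence.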

[8] = qHTS assay to identify small molecule agonists of the estrogen related receptor signaling pathway with the pleiotropic PPARgamma coactivator (PGC) from Tox21 10K library (AID 1224842); further: nearly all actives have a fitted effect of over 15% in size; further: potency means the concentration at half of the fitted maximal effect
Method in brief: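 PGC/ERR reporter cells (NTP line) were seeded 2,000 per well, rested 6 h at 37 C/5% CO2, then pin-dosed with compounds in DMSO for 18 h at 37 C; luciferase read by One-Glo luminescence after 30 min at room temperature.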

[9] = qHTS assay to identify small molecule agonists of the hypoxia (HIF-1) signaling pathway - cell viability counter screen (AID 1224844; calls by dose curve; further: nearly all actives have a fitted effect of over 50% in size; further: potency means the concentration at half of the fitted maximal effect)
Method in brief: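 ME-180 HRE-bla cells, 2,000/well, 0.5% dialyzed FBS; 5 hr settle, 17 hr compound at 37C/5% CO2; CCF4-AM reporter read first, then CellTiter-Glo luminescence after 30 min RT.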

[10] = qHTS assay to identify small molecule antagonists of the retinoic acid receptor (RAR) signaling pathway (AID 1159552; further: nearly all actives have a fitted effect of over 50% in size; further: potency means the concentration at half of the fitted maximal effect)
Method in brief: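 Cells of the C3RL4 line were seeded, incubated overnight, then dosed with compounds in DMSO followed immediately by retinol (1 uM final). Six hours later luciferase detection reagent went in; signal was measured after 30 min at RT.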

[11] = target: Thyrotropin receptor (Homo sapiens) (UniProt P16473); experiment: qHTS assay to identify small molecule agonists of the thyroid stimulating hormone receptor (TSHR) signaling pathway (AID 1224843; calls by dose curve; further: nearly all actives have a fitted effect of over 45% in size)
Method in brief: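 Cell line HEK293 with TSHR; density 800/well. Exposure 30 min RT. Readout HTRF cAMP (cAMP-d2/anti-cAMP-cryptate), 1 h RT before reading.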

[12] = target: Nuclear receptor subfamily 1 group I member 3 (Homo sapiens) (UniProt Q14994); experiment: qHTS assay to identify small molecule antagonists of the constitutive androstane receptor (CAR) signaling pathway (AID 1224838);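 further: HepG2 cells stably expressing hCAR with CYP2B6 luciferase reporter stimulated by CITCO; nearly all actives have a fitted effect of over 40% in size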
Method in brief: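 HepG2-CYP2B6-hCAR cells; 4 h pre-incubation; cpd (15 conc) + CITCO 50 nM final; 24 h, 37 C/5% CO2; ONE-Glo, luminescence.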

[13] = target: Nuclear receptor subfamily 1 group I member 3 (Homo sapiens) (UniProt Q14994); experiment: qHTS assay to identify small molecule agonists of the constitutive androstane receptor (CAR) signaling pathway (AID 1224839);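 further: HepG2 cells stably carrying human CAR and a CYP2B6 luciferase reporter; series mostly up to about 92 µM; nearly all actives have a fitted effect of over 15% in size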
Method in brief: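 HepG2-CYP2B6-hCAR cells, 2500/well, 4 h pre-incubation; compounds 15 conc.; PK11195 0.75 uM final; 24 h, 37 C/5% CO2; ONE-Glo luciferase read.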

[14] = qHTS assay to identify small molecule antagonists of the estrogen related receptor signaling pathway with the pleiotropic PPARgamma coactivator (PGC) from Tox21 10K library (AID 1224841; call rule not given here; further: series mostly up to about 92 µM; actives are mostly falling curves and most rising ones were filed inactive; nearly all actives have a fitted effect of over 50% in size)
Method in brief: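 PGC/ERR cell line, 2,000 cells/well; 6 h pre-incubation 37 C/5% CO2; compounds (DMSO) pinned in; 18 h, 37 C; One-Glo, 30 min RT; luminescence.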

[15] = qHTS assay to identify small molecule antagonists of the estrogen related receptor (ERR) signaling pathway - cell viability counter screen (AID 1224818);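 further: series mostly up to about 46 µM; viability measured after 17.5 h of compound exposure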
Method in brief: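 Multiplexed counter screen to separate cytotoxic compounds from true ERR modulators. ERR cells received DMSO-dissolved compounds after a 6 h pre-incubation, were exposed 17.5 h at 37 C, then assayed with CellTiter-Fluor fluorescence.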

[16] = qHTS assay to identify small molecule antagonists of the estrogen related receptor (ERR) signaling pathway (AID 1224819;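 further: luminescence from an ERR-driven luciferase reporter measured with One-Glo reagent; series mostly up to about 46 µM; nearly all actives have a fitted effect of over 50% in size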)
Method in brief: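 Seed ERR cells 2,000/well; rest 6 h at 37 C/5% CO2; pin compounds in DMSO; incubate 18 h at 37 C; add One-Glo; wait 30 min at room temperature; measure luminescence.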

[17] = qHTS assay to identify small molecule agonists of the estrogen related receptor (ERR) signaling pathway (AID 1224820)
Method in brief: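 ERR reporter cell line (from NTP), 2,000 cells/well, incubated 6 h before compound addition, then 18 h at 37 C. Luminescence measured 30 min after One-Glo reagent at room temperature.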

[18] = qHTS assay to identify small molecule agonists of the estrogen related receptor signaling pathway with the pleiotropic PPARgamma coactivator (PGC) (AID 1224823)
Method in brief: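 PGC/ERR reporter cells seeded 6 h, then exposed to compounds (23 nL in DMSO) for 18 h at 37 C. One-Glo luciferase luminescence read after 30 min at room temperature.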

[19] = qHTS assay to identify small molecule antagonists of the estrogen related receptor signaling pathway with the pleiotropic PPARgamma coactivator (PGC) cell viability counter screen (AID 1224822; further: series mostly up to about 46 µM)
Method in brief: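 Cells: PGC/ERR, 2,000/well, 1536-well format. Pre-incubation 6 h, 37 C/5% CO2. Compound exposure 17.5 h, 37 C. Detection: CellTiter-Fluor, 30 min, fluorescence.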
On the % scale 0 is the no-effect control and ±100 the full control effect.

Chain of Nuclear receptor subfamily 1 group I member 3 (Homo sapiens) (Q14994 whole entry, looked up): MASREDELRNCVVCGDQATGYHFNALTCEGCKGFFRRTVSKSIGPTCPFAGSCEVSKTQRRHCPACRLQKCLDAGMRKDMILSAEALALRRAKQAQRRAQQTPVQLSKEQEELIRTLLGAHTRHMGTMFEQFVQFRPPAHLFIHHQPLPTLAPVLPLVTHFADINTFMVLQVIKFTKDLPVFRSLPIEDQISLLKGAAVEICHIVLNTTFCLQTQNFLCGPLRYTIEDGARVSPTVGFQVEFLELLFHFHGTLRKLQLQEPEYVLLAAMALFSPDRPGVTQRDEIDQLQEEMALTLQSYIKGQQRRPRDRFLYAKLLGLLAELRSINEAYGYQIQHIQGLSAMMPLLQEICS
Chain of Luciferin 4-monooxygenase (Photinus pyralis) (P08659 whole entry, looked up): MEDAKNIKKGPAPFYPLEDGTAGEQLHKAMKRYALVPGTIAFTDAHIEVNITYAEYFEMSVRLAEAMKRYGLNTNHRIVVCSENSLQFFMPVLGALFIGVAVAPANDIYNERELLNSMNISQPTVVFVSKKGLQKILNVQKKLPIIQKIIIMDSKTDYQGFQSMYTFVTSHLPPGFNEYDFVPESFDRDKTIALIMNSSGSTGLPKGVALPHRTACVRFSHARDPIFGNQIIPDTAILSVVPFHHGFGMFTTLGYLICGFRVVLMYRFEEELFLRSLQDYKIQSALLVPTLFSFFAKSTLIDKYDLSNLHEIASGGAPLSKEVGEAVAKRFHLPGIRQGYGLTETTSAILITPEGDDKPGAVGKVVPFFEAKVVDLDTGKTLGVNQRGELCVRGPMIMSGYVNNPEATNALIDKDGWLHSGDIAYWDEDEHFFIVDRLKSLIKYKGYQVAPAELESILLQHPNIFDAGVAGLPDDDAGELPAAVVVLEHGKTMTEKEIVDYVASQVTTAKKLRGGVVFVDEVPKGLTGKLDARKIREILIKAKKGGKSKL
Chain of Thyrotropin receptor (Homo sapiens) (P16473 whole entry, looked up): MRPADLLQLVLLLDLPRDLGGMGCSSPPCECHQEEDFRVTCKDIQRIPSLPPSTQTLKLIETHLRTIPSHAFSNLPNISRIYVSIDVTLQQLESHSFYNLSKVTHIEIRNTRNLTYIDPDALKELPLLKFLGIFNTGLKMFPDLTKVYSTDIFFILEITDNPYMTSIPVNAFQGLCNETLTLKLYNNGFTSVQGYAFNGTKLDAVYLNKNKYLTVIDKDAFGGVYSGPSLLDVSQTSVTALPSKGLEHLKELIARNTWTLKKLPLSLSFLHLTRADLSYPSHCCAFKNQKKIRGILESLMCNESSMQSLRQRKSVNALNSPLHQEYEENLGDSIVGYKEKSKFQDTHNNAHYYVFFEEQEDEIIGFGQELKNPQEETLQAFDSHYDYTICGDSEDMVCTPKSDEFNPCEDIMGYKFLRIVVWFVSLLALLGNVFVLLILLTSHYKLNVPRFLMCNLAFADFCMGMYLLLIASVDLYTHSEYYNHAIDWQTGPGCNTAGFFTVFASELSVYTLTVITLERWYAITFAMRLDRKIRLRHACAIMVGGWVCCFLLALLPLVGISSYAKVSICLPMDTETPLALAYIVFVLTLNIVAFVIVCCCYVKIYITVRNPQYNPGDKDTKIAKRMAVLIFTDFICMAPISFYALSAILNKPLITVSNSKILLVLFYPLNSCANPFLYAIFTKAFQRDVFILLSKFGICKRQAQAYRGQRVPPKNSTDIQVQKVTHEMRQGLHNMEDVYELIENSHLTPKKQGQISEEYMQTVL

CC(C)(C)c1cc(/C=C2\SC(=N)NC2=O)cc(C(C)(C)C)c1O
active: Potency [3] 61.1 µM | Potency [7] 61.1 µM | Potency [9] 54.9 µM
inactive: Potency [1] | Potency [2] | Potency [4] | Potency [5] | Potency [6] | Potency [8]

C=C/C=C/C=C/CCCCC
inactive: activity change, negative = cytotoxicity [1] -3.82% [at 19 µM] | activity, negative = inhibition [10] 7.32% [at 19 µM] | viability change, negative = cytotoxic [3] -1.2% [at 19 µM] | activity change, negative = inhibition [4] 0.374% [at 23.6 µM] | activity change, negative = cytotoxicity [6] -1.33% [at 19 µM] | viability change, negative = cytotoxic [7] -9.87% [at 19 µM] | activation [8] 0.0738% [at 19 µM] | activation [11] -9.38% [at 19 µM] | activity change, negative = cytotoxicity [9] -12% [at 15.8 µM]

CCCOc1sc(C(=O)N2CCC(c3cc(CN)ccc3F)CC2)c(C)c1Br
inactive: Potency [4] | Potency [8]
active: Potency [1] 62.8 µM | Potency [10] 39.7 µM | Potency [3] 49.9 µM | Potency [6] 62.8 µM | Potency [7] 56 µM | Potency [9] 28.3 µM

CSc1c(Cl)c(Cl)c(Cl)c(Cl)c1Cl
inactive: Potency [1] | Potency [2] | Potency [3] | Potency [4] | Potency [5] | Potency [6] | Potency [12] | Potency [7]

CCOC(OCC)C(=O)c1ccccc1
inactive: Potency [1] | Potency [10] | Potency [3] | Potency [4] | Potency [13] | Potency [7] | Potency [14] | Potency [8] | Potency [9]

O=C(O)CC(=O)O
inactive: Potency [1] | Potency [2] | Potency [3] | Potency [4] | Potency [5] | Potency [6] | Potency [12] | Potency [7] | Potency [11] | Potency [9]

Brc1ccccc1-c1ccccc1
active: Potency [9] 36.8 µM
inactive: Potency [1] | Potency [2] | Potency [15] | Potency [16] | outcome [17] | outcome [18] | Potency [3] | Potency [6] | Potency [12] | Potency [7] | Potency [8]

CCOC(=O)N1CCC(=C2c3ccc(Cl)cc3CCc3cccnc32)CC1
inactive: Potency [1] | Potency [2] | Potency [15] | outcome [17] | Potency [19] | Potency [4] | Potency [5] | Potency [12]
54.9 µM (active) and inactive: Potency [9]
active: Potency [3] 24.3 µM and 29.8 µM | Potency [7] 30.6 µM

OCCCc1cccnc1
inactive: Potency [1] | Potency [10] | Potency [3] | Potency [4] | Potency [12] | Potency [13] | Potency [7] | Potency [11] | Potency [9]

Oc1c(Br)cc(Br)c2cccnc12
inactive: Potency [1] | Potency [2] | Potency [4] | Potency [5] | Potency [6] | Potency [14] | Potency [11]
active: Potency [3] 23.7 µM | Potency [8] 29.8 µM

ClC/C=C\CCl
inactive: Potency [1] | Potency [2] | Potency [3] | Potency [4] | Potency [5] | Potency [6] | Potency [13] | Potency [7] | Potency [14] | Potency [8] | Potency [11] | Potency [9]
